# This excerpt belongs to a sample that is enriched for hits.
# ClpP mod = qHTS Assay for Activators of ClpP; purified B. subtilis ClpP, FRET peptide cleavage, 20 min; Potency, µM (series often up to 57.5 µM); 1.9% of 340,000 active; active = well fitted falling curve with a large enough effect; inconclusive = small, poorly fitted or top-dose-only effect; inactive = no such curve, though single readings can be large or run the other way; also: the source files actives as falling curves though it sought activators and does not explain the sign; nearly all actives have a fitted effect of over 65% in size
#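 ClpP 10 microg/mL final, pH 8 Tris/KCl buffer with BSA, glycerol, Tween-20; compound pinned in; FRET-FV substrate; RT 20 min; Ex320/Em430; ΔFRET vs ADEP 5.8 microM, DMSO, no enzyme.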
# Mito fusion act = mitochondrial division inhibition or fusion activation. 0.23% of 320,000 active. Potency, µM (series often up to 46.1 µM), actives largely listed as activators. S. cerevisiae fusion-defective mutant growth rescue, CellTiterGlo 48 h; also: nearly all actives have a fitted effect of over 45% in size
#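 Luminescent cell viability in 1536-well qHTS format served as the measure of rescued growth in ts fusion-mutant S. cerevisiae cultured on non-fermentable YPEG for 48 hours at 37C.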
# ASM inhibitor = human S-ASM enzyme inhibition | Potency, µM (highest dose often 57.5 µM), actives largely listed as inhibitors | P17405 | placental ASM, HMU-PC fluorogenic substrate, 60 min | 0.006% of 340,000 active
# Target sequence (P17405 47-631 limits assumed): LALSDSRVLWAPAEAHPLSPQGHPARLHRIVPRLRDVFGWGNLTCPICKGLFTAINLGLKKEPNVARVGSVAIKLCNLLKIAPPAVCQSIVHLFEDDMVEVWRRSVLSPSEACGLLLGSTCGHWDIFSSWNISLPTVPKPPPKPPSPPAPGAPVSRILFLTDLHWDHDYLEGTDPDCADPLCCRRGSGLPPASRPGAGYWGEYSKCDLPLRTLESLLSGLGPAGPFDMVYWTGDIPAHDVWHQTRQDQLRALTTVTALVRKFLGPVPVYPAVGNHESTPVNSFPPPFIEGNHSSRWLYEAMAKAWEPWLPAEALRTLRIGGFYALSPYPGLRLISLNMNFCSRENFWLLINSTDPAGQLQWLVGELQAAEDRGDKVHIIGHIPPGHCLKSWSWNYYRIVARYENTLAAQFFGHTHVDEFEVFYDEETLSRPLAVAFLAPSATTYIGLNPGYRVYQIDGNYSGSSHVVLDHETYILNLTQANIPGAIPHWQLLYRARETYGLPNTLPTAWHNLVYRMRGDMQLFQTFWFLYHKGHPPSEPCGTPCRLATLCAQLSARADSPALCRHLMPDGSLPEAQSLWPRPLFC
#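 Fluorescence read-out (Ex 386 nm, Em 447 nm) after stopping the reaction at pH 10. Enzyme: ASM from human placenta; substrate HMU-PC0, 9 uM final; 60 min, 37 °C. Compound preincubation 10 min, ambient temperature.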
# LDHA inh = blocks human lactate dehydrogenase A | P00338 | purified LDHA, NADH/diaphorase-resazurin fluorescence; hits give low values | activity change, % (values are at about 110 or 230 µM) | 0.15% of 480,000 active | AID 1347041; in the data active = activity change below about -30%; inconclusive = mostly about -25% to -30%
#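 LDH5 2 nM; NADH 0.06 mM, pyruvate 0.2 mM; 200 mM Tris pH 7.4, EDTA, Tween-20; 5 min RT. Detection: diaphorase 0.133 mg/mL + resazurin 37 µM, fluorescence ex540/em590 at 0 and 20 min; normalized to enzyme-free and DMSO wells.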
# RGS4 inh = inhibitors of human regulator of G protein signaling 4 | P49798 | Transcreener GDP fluorescence polarization, RGS4-accelerated GTP hydrolysis | Potency, µM (doses to about 114 µM), usual class: inhibitors | 0.039% of 390,000 active | AID 504845; also: nearly all actives have a fitted effect of over 75% in size
#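 MLSMR compounds (23 nl, pin-transferred) preincubated 10 min at room temperature with a 500nM (2x) first reagent, then RGS4 at 900nM (2x) plus Transcreener GDP mix added; fluorescence polarization (620/688 nm) read before and after 90 min at 30 °C.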
# IDH1 R132H inh = blocks human mutant IDH1 R132H enzyme. O75874. IDH1-R132H enzyme, NADPH consumption, diaphorase/resazurin fluorescence. Potency, µM (titrated, usually from 76.6 µM), hits mostly inhibitors. 0.093% of 390,000 active. AID 602179; also: nearly all actives have a fitted effect of over 65% in size
#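 IDH1-R132H (0.5 ug/mL) preincubated 30 min with compound, then NADPH (0.016 mM) and alpha-KG (2 mM) added; 80 min at RT, pH 7.5. Remaining NADPH coupled via diaphorase/resazurin to fluorescence (540/590 nm); concentration-response curves normalized to no-enzyme control.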
# A number is an active result; . = inactive; ? = inconclusive; / = no result shown; ! = repeats disagree; [ ] = dose if it differs, or a comment. Unless noted, calls follow the shape of the dose curve; as a rule, active = well fitted curve in the direction sought with a large enough effect; inconclusive = small, poorly fitted or top-dose-only effect, or another doubt; inactive = no such curve, though single readings can be large; an effect the other way counts as inactive or inconclusive.
SMILES,ClpP mod,Mito fusion act,ASM inhibitor,LDHA inh,RGS4 inh,IDH1 R132H inh
CC(C)CCCC(C)CC1C(C#N)=C(N)SC(N)=C1C#N (stereo not drawn),/,/,/,.,/,/
CC(C)c1nc2sc3c(=O)[nH]c(=S)[nH]c3c2c2c1CCC2,/,13µM,/,/,/,/
COc1ccc2cc(C(=O)OCC(=O)NCC3CCCO3)c(C)nc2c1 (stereo not drawn),/,/,/,.,/,/
Cc1cc(NCCCN(C)C)n2nc(-c3cccs3)cc2n1,28.2µM,.,.,.,.,.
CC1CCC(N(C)C(=O)c2cc3ccccc3oc2=O)CC1 (stereo not drawn),/,/,/,.,/,/
O=C1NC(=O)c2cc(NC(=O)C3CCCCC3)ccc21,25.1µM,.,.,.,.,.
Cc1cc(C)c(C#N)c(SCc2ccccc2F)n1,/,.,.,.,.,.
O=C(Nc1ccc(Oc2ccc(NC(=O)c3ccco3)c(NC(=O)c3ccco3)c2)cc1)c1ccco1,.,.,.,.,.,.
CC1(c2ccncc2)Nc2ccccc2-c2nc3ccccc3n21 (stereo not drawn),28.2µM,.,.,.,.,.
COC(=O)c1ccccc1NC(=O)c1ccc(COc2cc(C)cc(C)c2)o1,20µM!,.,.,.,.,.
Cc1cc(CN(Cc2cc(C)c(O)c(C)c2)C2CCCCC2)cc(C)c1O,/,/,/,.,/,/
CCCOc1ncnc2c1[nH]c1ccccc12,14µM,.,.,.,.,.
CC(CCc1ccccc1)NC(=O)/C=C/c1ccc(F)cc1 (stereo not drawn),/,11µM,/,/,/,/
CC(=O)Nc1c(S(=O)(=O)c2ccccc2)c2nc3ccccc3nc2n1Cc1ccccc1,15.8µM,.,.,.,.,.
COc1cccc(NC(=O)Cn2c(=O)n(Cc3ccco3)c(=O)c3cc(OC)c(OC)cc32)c1,28.2µM,/,/,.,.,.
O=c1[nH]c(=S)[nH]c(-c2ccccc2)c1Cc1c(O)ccc2ccccc12,/,?,/,/,2.1µM,/
Cc1c(-n2cc(C(=O)O)c(=O)c3cc(F)c(N4CCCC(O)C4)c(F)c32)c(=O)n(-c2ccccc2)n1C (stereo not drawn),10µM,.,.,.,.,.
CC(OC(=O)C1=CN2CCS(=O)(=O)N=C2C=C1)C(=O)Nc1cccc(C(F)(F)F)c1 (stereo not drawn),/,/,/,.,/,/
O=C(Nc1ccc2oc(-c3cccnc3)nc2c1)c1ccc(-c2ccccc2)o1,.,/,/,.,?,.
CCCc1cc(=O)[nH]c(SCC(=O)c2cc(C)n(C3CC3)c2C)n1,18µM,.,.,.,.,.
CC(c1ccccc1)N(CCC(c1ccccc1)C1CCOC(C)(C)C1)C(=O)c1ccco1 (stereo not drawn),.,.,.,.,.,?
Cn1c(SCC(=O)c2cc3cc(Cl)ccc3o2)nnc1-c1cccnc1,/,/,/,.,/,/
CC(=O)c1c(C)[nH]c(C(=O)OCc2cccc(C)c2)c1C,/,35.5µM,.,.,.,.
C=C(C)Cn1c(N2CCC(Cc3ccccc3)CC2)nc2c1c(=O)[nH]c(=O)n2C,.,16µM,.,.,.[11.4 µM],.
Cn1cnc2c1c(=O)n(Cc1cccc(F)c1)c(=O)n2C,.,.,.,.,.,.
SMILES,ClpP mod,Mito fusion act,ASM inhibitor,LDHA inh,RGS4 inh,IDH1 R132H inh
O=C1c2cccc3cccc(c23)C(=O)N1OS(=O)(=O)c1ccccc1,28µM,.,.,.,.,.
O=C1CCc2cc(C(=O)OCC(=O)C3CCCCC3)ccc2N1,/,/,/,.,/,/
CCC(CC)C(CNC(=O)c1ccc(Cl)cc1F)N1CCOCC1 (stereo not drawn),/,/,/,.,/,/
CC1CCCN(CCOCCOc2ccc(Br)cc2Cl)C1 (stereo not drawn),.,.,.,?,.,.
O=C1NC(=O)/C(=C/c2ccc3c(c2)OC(F)(F)O3)S1,/,3.7µM,/,/,?,/
COC(=O)/C(C#N)=C/c1c(N2CCN(c3ccccc3)CC2)nc2ccccn2c1=O,/,.,.,.,.,.
O=C(NC1CCCCC1)C1CCCN(C(=O)Cc2c[nH]c3ccccc23)C1 (stereo not drawn),/,/,/,.,/,/
Cc1ccsc1-c1nc(-c2ccccc2)c(-c2ccccc2)[nH]1,28µM,.,.,.,.,.
N[C@@H](Cc1cc(I)c(Oc2ccc(O)c(I)c2)c(I)c1)C(=O)O,.,.,.,-35!,.,?
CCCc1c(CC)c(=N)c2ccccc2n1C,28.2µM,.,.,-44.7,.,.
CC(C)(C)c1ccc(CSc2nnc(-c3ccccc3NC(=O)c3ccccc3)o2)cc1,28µM,.,.,.,.,.
COc1cccc(OC)c1OCCNC(C)(C)C,31.6µM,.,.,.,.,.
C=CCn1c(=O)c2c(nc(-n3nc(C)c(C)c3C)n2CC(=C)C)n(C)c1=O,/,/,/,-32.4,/,/
CN(Cc1ccc2ccccc2c1)C(=O)Cc1n[nH]c(=O)c2ccccc12,/,/,/,.,/,/
CCCc1nnc(NC(=O)C2CCN(C(=O)c3ccccc3F)CC2)s1,/,/,/,.,/,/
CC(C)c1cc(NCCCN2CCOCC2)n2c(nc3ccccc32)c1C#N,28µM,.,.,.,.,.
O=C(c1cn(-c2ccccc2)nc1-c1ccc(F)cc1)N1CCCCC1,.,16µM,.,.,.,.
CNc1nc(-c2cc(C)n(-c3c(C)n(C)n(-c4ccccc4)c3=O)c2C)cs1,/,/,/,.,/,/
O=C(Nc1nonc1-c1ccc2c(c1)CCCC2)c1ccco1,/,/,/,.,/,/
C=CCOC(=O)C1=C(C)NC(C)=C(C(=O)OCC=C)C1c1ccc(O)cc1,22µM,.,.,.,.,.
O=C(O)COc1ccc(C(=O)/C=C/c2ccc(Cl)cc2Cl)cc1,/,/,/,.,/,/
Cc1ccccc1NC(NC(=O)c1cccnc1)C(Cl)(Cl)Cl (stereo not drawn),13µM,.,.,.,.,.
N#CC1(NC(=O)CSc2nccn2C2CC2)CCCC1,/,/,/,.,/,/
O=C(COc1ccc2ccccc2c1)Nc1nc2n(n1)C(c1ccccc1)CC(=O)N2 (stereo not drawn),/,/,/,.,/,/
COc1ccc(/C=C2\SC(=NCc3ccccc3)NC2=O)cc1,22µM,.,.,.,.,.
CCc1ccc(N2C(=O)C(Cl)=C(N3CCCCCC3)C2=O)cc1,.,.,.,.,.,.
CC(C)(C)S(=O)N1Cc2cc(C(=O)O)nc(-c3cccc(-c4cc5ccccc5o4)c3)c2[C@H]1CCO (stereo partly drawn),.,/,/,-32,/,/
O=c1c2c(nc3cc(-c4ccc(F)cc4)[nH]n13)CCCC2,10µM,.,.,.,.,.
COc1ccc(-c2nc3ccccc3c(C(=O)O)c2C)cc1,/,/,/,.,/,/
O=C(N/N=C/c1cc(Br)cs1)c1cccc(Cl)c1,/,/,/,.,/,/
